{
  "source": "PubChem BioAssay (NCI)",
  "note": "The panel holds about 79,000 compounds, 15% with a hit somewhere; the sample as a whole holds those more often. The source made the active and inactive calls. Cut-off read from the data, not from the text of the source: active = growth inhibition above about 70%; inactive = the rest.",
  "data": [
    {"experiment": "NCI Yeast Anticancer Drug Screen. Data for the mec2-1 strain (AID 157)", "details": "S. cerevisiae mec2-1 strain, at 50.0 µM, hits give high values", "in_short": "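Strain: mec2-1 (DNA repair/cell cycle alteration). Compound exposure, then growth measured; inhibition expressed relative to vehicle.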", "values": [
      {"molecule": "NC(C(=O)O)c1ccccc1", "note": "(stereo not drawn)", "growth inhibition": "-23.4% (inactive)"},
      {"molecule": "CCOc1ccccc1C(=O)Oc1ccc(C)cc1", "growth inhibition": "-19.2% (inactive)"},
      {"molecule": "COC(=O)C1=C(O)/C(=C\\c2ccccc2)NC1=O", "growth inhibition": "-11.3% (inactive)"},
      {"molecule": "O=C(CN1CCN(Cc2ccccc2)CC1)N1CCCn2c1nc1ccccc1c2=O", "growth inhibition": "-16.6% (inactive)"},
      {"molecule": "CCc1ccc(C(O)C(=O)O)cc1", "note": "(stereo not drawn)", "growth inhibition": "7.95% (inactive)"},
      {"molecule": "CSc1nc2c(nc(N)n2C2OC(CO)C(O)C(O)C2O)c(=O)[nH]1", "note": "(stereo not drawn)", "growth inhibition": "8.45% (inactive)"},
      {"molecule": "O=C(O)c1cscn1.O=C(O)c1cscn1.[I][Pt][I]", "growth inhibition": "3.55% (inactive)"},
      {"molecule": "CCOC(=O)NN(C(=O)OCC)C(C(=O)C1CCCCC1)N(NC(=O)OCC)C(=O)OCC", "growth inhibition": "-21.6% (inactive)"},
      {"molecule": "c1ccc(N=C(Nc2ccccc2)N2CCCC2)cc1", "growth inhibition": "-13.6% (inactive)"},
      {"molecule": "Nc1nc(C(F)(F)F)nc(N)c1N", "growth inhibition": "11% (inactive)"},
      {"molecule": "O=C(CCCCc1ccccc1)NO", "growth inhibition": "18.8% (inactive)"},
      {"molecule": "CCCC(C)OS(=O)(=O)c1ccc(C)cc1", "note": "(stereo not drawn)", "growth inhibition": "-6.55% (inactive)"},
      {"molecule": "CC(C)(N)COCOCC(C)(C)N", "growth inhibition": "-5.35% (inactive)"},
      {"molecule": "CN1CCC(CNc2ccccc2)CC1", "growth inhibition": "-0.5% (inactive)"},
      {"molecule": "NC(=S)n1nc(-c2ccccc2)c(N=Nc2cccc([N+](=O)[O-])c2)c1-c1ccccc1", "growth inhibition": "7.5% (inactive)"},
      {"molecule": "CCC1(CC)NC(=S)NC1=S", "growth inhibition": "7.4% (inactive)"},
      {"molecule": "CCOC1C=CCCO1", "note": "(stereo not drawn)", "growth inhibition": "-2.7% (inactive)"},
      {"molecule": "COc1cc2c(c3c1/c(=N\\N=c1/c4ccccc4n(C)c4c5c(cc(OC)c14)OC(C)(C)C=C5)c1ccccc1n3C)C=CC(C)(C)O2", "growth inhibition": "13.6% (inactive)"},
      {"molecule": "Cn1nc2c(c1-c1ccncc1)CCc1ccccc1-2", "growth inhibition": "65.3% (inactive)"},
      {"molecule": "CCOC(=O)/C=C/c1ccc([N+](=O)[O-])cc1", "growth inhibition": "26.6% (inactive)"},
      {"molecule": "CCCCCCCCCCCCCC(=O)OCC1OC(n2cc(F)c(=O)[nH]c2=O)C(N)C(OC(=O)CCCCCCCCCCCCC)C1O", "note": "(stereo not drawn)", "growth inhibition": "7.4% (inactive)"},
      {"molecule": "CCNC(=O)CCC(NS(=O)(=O)c1ccc(NC(=O)c2ccc(Cl)cc2)cc1)C(=O)O", "note": "(stereo not drawn)", "growth inhibition": "-4.95% (inactive)"},
      {"molecule": "CC1CP(=O)(Cc2ccccc2)C(C)(c2ccccc2)C1=O", "note": "(stereo not drawn)", "growth inhibition": "-0.95% (inactive)"}
    ]},
    {"experiment": "NCI Yeast Anticancer Drug Screen. Data for the sgs1 mgt1 strain (AID 161);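 note: 0% = growth of cultures given vehicle only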", "details": "S. cerevisiae sgs1 mgt1 strain, at 50.0 µM, hits give high values", "in_short": "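Mutant yeast exposed to compound; growth scored against vehicle-only wells.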", "values": [
      {"molecule": "O=C(NCCNc1ccccc1)C12CC3CC(CC(C3)C1)C2", "growth inhibition": "-3.9% (inactive)"},
      {"molecule": "COc1ccc2c(c1)OCCN(C)OC2c1ccccc1", "note": "(stereo not drawn)", "growth inhibition": "-10.2% (inactive)"},
      {"molecule": "CN=C(NN)NS(=O)(=O)c1cc(C)c(Cl)cc1S", "growth inhibition": "-11.7% (inactive)"},
      {"molecule": "COC(=O)[C@H](Cc1ccc(OC(C)(C)C)cc1)N[C@H](C)C(=O)N[C@@H](Cc1ccccc1)C(=O)OCc1ccccc1", "growth inhibition": "50.1% (inactive)"},
      {"molecule": "O=C(O)c1ccccc1C(=O)Cc1ccccc1", "growth inhibition": "-6.7% (inactive)"},
      {"molecule": "Oc1ccc2cccc(O)c2c1", "growth inhibition": "37.5% (inactive)"},
      {"molecule": "O=C(Cc1ccccc1)c1ccc(N2CCOCC2)cc1", "growth inhibition": "11.5% (inactive)"},
      {"molecule": "NCC(=O)Nc1ccc(Cl)cc1C(=O)c1ccc[nH]1", "growth inhibition": "-27.6% (inactive)"},
      {"molecule": "CS(=O)(=O)C(CCC(=O)C(c1ccccc1)c1ccccc1)C(=O)c1ccccc1", "note": "(stereo not drawn)", "growth inhibition": "-20.5% (inactive)"},
      {"molecule": "COC(=O)C1CC(=O)CCC1c1ccccc1", "note": "(stereo not drawn)", "growth inhibition": "-16.1% (inactive)"},
      {"molecule": "CCCCCCCCCCCCCCCCc1ccc(CCCC(=O)O)cc1", "growth inhibition": "-13.3% (inactive)"},
      {"molecule": "c1ccc2c(CN3CCN(Cc4c[nH]c5ccccc45)CC3)c[nH]c2c1", "growth inhibition": "-14.5% (inactive)"},
      {"molecule": "Cc1cc(=O)n(Cc2ccco2)c(=S)[nH]1", "growth inhibition": "14.6% (inactive)"},
      {"molecule": "CC(=O)Oc1ccc(OC(C)=O)c(C(=O)O)c1", "growth inhibition": "2.9% (inactive)"},
      {"molecule": "O=C(O)CS/C(=N\\S(=O)(=O)c1ccccc1)Nc1cccc(Cl)c1", "growth inhibition": "19.1% (inactive)"},
      {"molecule": "O=C(NCc1ccccn1)c1ccccc1", "growth inhibition": "-4.45% (inactive)"},
      {"molecule": "CCC(Cc1cnc2nc(N)nc(N)c2n1)c1ccc(C(=O)NC(CCC(=O)O)C(=O)O)cc1", "note": "(stereo not drawn)", "growth inhibition": "1.8% (inactive)"},
      {"molecule": "NC(C(=O)O)c1ccccc1", "note": "(stereo not drawn)", "growth inhibition": "-3.85% (inactive)"},
      {"molecule": "CCOc1ccccc1C(=O)Oc1ccc(C)cc1", "growth inhibition": "7.1% (inactive)"},
      {"molecule": "COC(=O)C1=C(O)/C(=C\\c2ccccc2)NC1=O", "growth inhibition": "-12.9% (inactive)"},
      {"molecule": "O=C(CN1CCN(Cc2ccccc2)CC1)N1CCCn2c1nc1ccccc1c2=O", "growth inhibition": "-7.9% (inactive)"},
      {"molecule": "CCc1ccc(C(O)C(=O)O)cc1", "note": "(stereo not drawn)", "growth inhibition": "-1.6% (inactive)"},
      {"molecule": "CSc1nc2c(nc(N)n2C2OC(CO)C(O)C(O)C2O)c(=O)[nH]1", "note": "(stereo not drawn)", "growth inhibition": "-1.85% (inactive)"},
      {"molecule": "O=C(O)c1cscn1.O=C(O)c1cscn1.[I][Pt][I]", "growth inhibition": "13.9% (inactive)"},
      {"molecule": "CCOC(=O)NN(C(=O)OCC)C(C(=O)C1CCCCC1)N(NC(=O)OCC)C(=O)OCC", "growth inhibition": "18.9% (inactive)"}
    ]}
  ]
}
